# Bioassay records: PubChem, National Center for Advancing Translational Sciences (NCATS)
# ELG1 genotoxic: genotoxicity induction in ELG1-luciferase HEK293T cells | HEK293T ELG1-luciferase reporter, luminescence, 16 h | Potency, µM (series often up to 46 µM), for inactives: at the top dose activity change, positive = activation, most hits filed as activators | 330,000 compounds, 1.3% hits | AID 504466; further: % of control where 0% means no effect; nearly all actives have a fitted effect of over 60% in size
#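 Luminescence read-out: rising ELG1-luciferase signal, reflecting elevated ELG1 protein under genetic stress, flags genotoxic compounds. Cells were treated for 16 hr at 37 °C before ONE-Glo detection.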
# ELG1 DNA repair: ELG1-dependent DNA repair inhibition | HEK293T ELG1-luciferase reporter, luminescence, 16 h; DNA damage induced by 5-fluorouridine | Potency, µM (titrated, usually from 46.1 µM), without a hit: at the top dose activity change, negative = inhibition, usual class: inhibitors | AID 504467 | 330,000 compounds, 2.3% hits; further: on the % scale 0 is the no-effect control and ±100 the full control effect; nearly all actives have a fitted effect of over 55% in size
#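 Reporter activity after DNA damage by 5-fluorouridine is monitored. Compound-treated cells incubate 16 hr at 37 °C, then ONE-Glo is added for 30 min before luminescence reading.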
# MCF10A rerep: inducers of DNA re-replication in MCF 10A breast cells; Potency, µM (titrated, usually from 46.1 µM), without a hit: at the top dose activity, positive = re-replication, usual class: activators; 350,000 compounds, 2.9% hits; MCF 10A DNA re-replication, Hoechst nuclear intensity, 48 h; further: % of control where 0% means no effect; nearly all actives have a fitted effect of over 50% in size
# SW480 rerep: induces DNA re-replication in SW480 colon adenocarcinoma cells; SW480 DNA re-replication, Hoechst DNA content imaging, 48 h; Potency, µM (series often up to 46.1 µM), for the others: top-dose re-replication activation, hits mostly activators; 340,000 compounds, 1.8% hits; further: % of control where 0% means no effect; nearly all actives have a fitted effect of over 55% in size
#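 250 cells/well; 23 nL cpd via pin tool; 48 hr, 37 C, 5% CO2; Hoechst 40 min; imager read of total nuclear intensity, ex 405/em 500-530 nm.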
# A-T KAP1 phos: potential ataxia-telangiectasia treatments restoring KAP-1 phosphorylation; F2112 A-T fibroblasts, KAP-1 phosphorylation AlphaLISA; neocarzinostatin DNA damage 30 min before lysis; Potency, µM (doses to about 57.5 µM), inactives show at the top dose activation, most hits filed as activators; 320,000 compounds, 0.19% hits; AID 485349; further: % of control where 0% means no effect; nearly all actives have a fitted effect of over 45% in size
#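 ATM-like activity read as KAP-1 phosphorylation via AlphaLISA donor/acceptor antibody pairs after lysis and 6 hr at 25C. Cells were ATM-null patient fibroblasts (F2112, hTERT), dosed 60 min, then exposed to the DSB inducer NCS for 30 min.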
# p53 reactivation: restores transcriptional activity of mutant p53 | H1299 p53-A138V BP100-luciferase reporter, luminescence, 24 h | Potency, µM (highest dose often 92.2 µM), inactives show at the highest dose activity change, positive = activation, hits mostly activators | 320,000 compounds, 0.063% hits | AID 504706; further: % of control where 0% means no effect; nearly all actives have a fitted effect of over 45% in size
#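 H1299 (p53-null), stable ts p53-A138V + BP100-Luc; 1000 cells/well, Opti-MEM/10% FBS; cpd 4 pt, 1:5; 24 h, 37 deg C, 5% CO2; detection reagent 10 min RT; luminescence.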
# Active calls of the source: *; u = inconclusive; x = no result shown. This is a sample that favours compounds with a hit; in the whole collection about 7.1% have one here. The call rests on the fitted dose curve; in most records, active means well fitted curve in the direction sought with a large enough effect; inconclusive means small, poorly fitted or top-dose-only effect, or another doubt; inactive means no such curve, though single readings can be large; an effect the other way counts as inactive or inconclusive. Potency means the concentration at half of the fitted maximal effect.
SMILES,ELG1 genotoxic,ELG1 DNA repair,MCF10A rerep,SW480 rerep,A-T KAP1 phos,p53 reactivation
Cc1ccn2c(NC3CCCCC3)c(-c3cccc(SC4CCCCC4)c3)nc2c1,-3%,u,u,u,34%,2%
CN1Cc2c(N3CCOCC3)nc3sc(C(=O)c4ccc(Br)cc4)c(N)c3c2CC1(C)C,-14%,u,18µM*,u,44%,-12%
O=C(c1cccc(S(=O)(=O)NCCOc2ccccc2)c1)N1CCN(c2ncccn2)CC1,-6%,23µM*,5%,-8%,2%,-4%
Cc1ccc(C)c(NC(=S)NC(NC(=O)OCc2ccccc2)C(Cl)(Cl)Cl)c1 (configuration not stated),-3%,0%,u,u,-2%,-1%
COc1cc(C(=O)Nc2cc(OC)c(OC)c(OC)c2)ccc1OCc1c(C)noc1C,11%,-14%,-1%,-4%,9%,-5%
O=C(c1ccc(F)cc1)c1cc2ccc(O)cc2oc1=O,u,u,10%,u,-11%,3%
COc1ccc2cc(S(=O)(=O)c3ccccc3)c(=O)oc2c1,-2%,6%,u,u,-5%,10%
CCN(CC)S(=O)(=O)c1cc(NC(=O)CNc2cccc(S(=O)(=O)N3CCOCC3)c2)ccc1C,5.2µM*,u,21%,11%,4%,0%
CC1(C)c2[nH]c3ccccc3c2C[C@@H]2C(=O)N(Cc3ccc(F)cc3)C(=O)N21,x,x,18µM*,2%,x,x
CC1CCc2nc(NC(=O)CN3CCN(c4ccccc4)CC3)sc2C1 (configuration not stated),0%,u,7%,-4%,-3%,1%
O=C(c1cccc(S(=O)(=O)NCc2ccccc2)c1)N1CCN(c2ccccc2)CC1,-4%,u,6.5µM*,u,-11%,3%
COc1ccc(NC(=O)c2cc(F)cc(F)c2)cc1S(=O)(=O)N1CCCCC1,-3%,u,u,1%,1%,-8%
N#Cc1ccccc1S(=O)(=O)N1CCN(C(=O)C2COc3ccccc3O2)CC1 (configuration not stated),1%,u,0%,-4%,-5%,1%
Cc1ccc2c(c1)C(c1ccccc1)N(C(=O)c1ccc(Br)o1)CC(=O)N2 (configuration not stated),-6%,u,-1%,12%,15%,-10%
CN(C(=O)CSc1nc(C2CC2)n(-c2ccccc2)n1)C1CCS(=O)(=O)C1 (configuration not stated),3%,6%,3%,-17%,-8%,1%
COc1ccc(/C=N/Nc2cc(C)nc(NS(=O)(=O)c3ccc(C)cc3)n2)cc1,0%,-13%,u,3%,-2%,9%
CCC(C)C(=O)Nc1nccs1 (configuration not stated),11%,u,2%,1.5µM*,0%,1%
C=CCn1c(C)cc(C2=NNC(=NC(C)(C)C)SC2)c1C,0.58µM*,u,u,7%,-10%,8%
COc1cc(OC)c(NC2=CC(=O)C(=O)c3ccccc32)cc1Cl,-11%,u,17%,u,3%,5%
Cc1cc(/C=N/NC(=O)c2cccc(F)c2)c(C)n1-c1ccccc1,u,u,18µM*,4%,0%,u
CCN(CC)c1ccc(/C=N/NC(=O)c2ccco2)c(O)c1,23µM*,u,21µM*,1.5µM*,1%,u
CCOc1cc(/C=C2\CCCC(C(=O)C(F)(F)F)=C2O)ccc1O,-3%,-20%,18µM*,u,-6%,22%
CN(C)CCCN(C(=O)c1ccc([N+](=O)[O-])o1)c1nc2cc3c(cc2s1)OCO3,0%,10%,4%,12µM*,13%,3%
CC(C)(C)C1=CC(=O)C(=O)C(C(C)(C)C)=C1,-5%,u,u,18µM*,u,-25%
